Screening data (PubChem)
This is a sample that favours compounds with a hit; in the whole collection about 19% have one here.
HT1080-NT tox: kills 2HG-producing HT-1080-NT fibrosarcoma cells; HT-1080-NT fibrosarcoma viability, CellTiter-Glo ATP luminescence, 48 h; Potency, µM (titrated, usually from 46.1 µM), for the others: top-dose activity, negative = less viability, actives largely listed as cytotoxic; 360,000 tested, 1.6% active;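 further: NT is the 2HG producing partner of a matched IDH1 knockdown line; potency means the concentration at half of the fitted maximal effect; 0% = DMSO-treated cells and -100% = media-only wells without cells; nearly all actives have a fitted effect of over 55% in size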
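A 48-hour cytotoxicity screen used HT-1080-NT cells plated 2 hours before compound delivery. ATP-based CellTiter-Glo luminescence measured viability, normalized to DMSO and no-cell controls.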
IL1B secr inh: blocks inflammasome-driven IL-1 beta release | THP-1 LPS/ATP IL-1B secretion, AlphaLISA, 16 h; stronger effect = lower value | AID 743279 | 360,000 tested, 4.7% active | activity change, % at 57.5 µM; in the data active means activity change below about -50%; inconclusive means mostly about -30% to -49%
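THP-1 cells pretreated 1 hr with compounds (up to 57.5 uM final), then stimulated with LPS (250 ng/mL final) plus ATP (1.25 mM final); secreted IL-1B measured by AlphaLISA after 16 hr, decreased signal indicating inhibition.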
HT1080 IDH1KD tx: kills HT-1080 cells with IDH1 knockdown. HT-1080 IDH1 knockdown viability, ATP luminescence, 48 h. Potency, µM (series often up to 46.1 µM), without a hit: at the top dose activity, negative = toxicity, hits mostly cytotoxic. 360,000 tested, 2% active;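 further: potency means the concentration at half of the fitted maximal effect; 0% = DMSO wells and -100% = cell-free medium wells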
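Luminescent ATP read-out (CellTiter-Glo, 10 min at room temperature) after 48 h compound exposure at 37 °C gave viability of IDH1-knockdown HT-1080 cells. Activity was normalised to DMSO and cell-free wells, then fitted as concentration-response curves.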
TDP1 cell CPT: growth inhibition of DT40 Tdp1-/-;hTDP1 cells with camptothecin (screen for TDP1 inhibitors); chicken DT40 Tdp1-/-;hTDP1 cells + 20 nM CPT, ATP luminescence, 48 h; Potency, µM (top dose mostly 46.2 µM), for the others: at the top dose activity change, negative = growth inhibition, most hits filed as inhibitors; 420,000 tested, 12% active; further: potency means the concentration at half of the fitted maximal effect; nearly all actives have a fitted effect of over 55% in size
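Chicken DT40 Tdp1-/- cells complemented with human TDP1, 400 cells/well, exposed to compounds plus 20 nM camptothecin for at least 48 h at 37 C; viability read as ATP content by CellTiter-Glo luminescence.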
TDP1 cell noCPT: qHTS for Inhibitors of human tyrosyl-DNA phosphodiesterase 1 (TDP1): qHTS in cells in absence of CPT; AID 686978, 2013; 420,000 tested, 15% active; DT40 Tdp1-/- hTDP1 cells, no CPT, ATP luminescence, 48 h; Potency, µM (highest dose often 46.2 µM), without a hit: at the highest dose activity change, negative = growth inhibition, actives largely listed as inhibitors; further: potency means the concentration at half of the fitted maximal effect; nearly all actives have a fitted effect of over 55% in size
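DT40 Tdp1-/-;hTDP1 cells, no CPT (DMSO vehicle only), 400 cells/well; compounds pin-transferred; ≥48 hr, 37 °C; CellTiter-Glo 30 min RT dark, luminescence read.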
* hit, by the source's call; ? = inconclusive; . = no result shown; [ ] = dose if it differs, or a comment. Unless noted, the call rests on the fitted dose curve; in most records, active means well fitted curve in the direction sought with a large enough effect; inconclusive means small, poorly fitted or top-dose-only effect, or another doubt; inactive means no such curve, though single readings can be large; an effect the other way counts as inactive or inconclusive. Unless noted, on the % scale 0 is the no-effect control and ±100 the full control effect.

SMILES | HT1080-NT tox | IL1B secr inh | HT1080 IDH1KD tx | TDP1 cell CPT | TDP1 cell noCPT
CN(C)C(=O)C#Cc1ccccc1 | 16% | -10 | 25% | 2% | -18%
Cc1c(C(=O)NCCS(=O)(=O)N2CCN(c3ccccc3F)CC2)cccc1[N+](=O)[O-] | ? | 17 | ? | ? | 21µM*
CCCCC1Cc2[nH][nH]c(=O)c2C(c2ccc(F)cc2)O1 (centres undefined) | ? | -2 | 26µM* | ? | ?
COc1ccc(OCCC(=O)OCC(=O)c2ccc[nH]2)cc1 | 7% | -10 | 2% | 7% | 13%
CCCCc1c(CCC)c(=N)c2ccccc2n1C | -15% | -77* | 21µM* | 23µM* | 5.2µM*
C[C@@H]1COC(=O)[C@H](CC(=O)OC(C)(C)C)C/C=C\C[C@@H](CC(=O)N[C@H](CO)Cc2ccccc2)C(=O)N1 | 5% | 22 | 3% | -2% | -3%
O=C(/C=C/c1ccccc1)NNC(=O)c1cccc(Cl)c1 | 13% | -4 | 7% | 3% | -18%
CC[C@H](C)[C@H]1CNC(=S)N1CC1CCN(CCC23CC4CC(CC(C4)C2)C3)CC1 | -2% | -63* | 2% | ? | 16µM*
COc1cc(CNCCN2CCOCC2)ccc1OCc1ccccc1Cl | -19% | -16 | -16% | ? | 18µM*
Cc1cc(C)nc(Sc2ncnc3c2oc2ccccc23)n1 | 6% | -18 | 1% | ? | 23µM*
CC1CCc2sc(C(=O)NC3CCN(Cc4ccccc4)CC3)cc2C1 (centres undefined) | -21% | -59* | ? | 21µM* | 13µM*
COc1ccccc1CNC(=S)Nc1ccc(F)cc1 | 7% | 10 | 6% | 3% | 5.2µM*
CCCC(=O)NCCc1nc2ccccc2n1CCC | -1% | 3 | -3% | -14% | -29%
Cc1nn(Cc2ccccc2)c(C)c1C(=O)NCC(c1cccs1)N1CCOCC1 (centres undefined) | 1% | -3 | 3% | ? | ?
O=C(CSc1nnc(-c2ccccc2O)o1)Oc1ccc(OCc2ccccc2)cc1 | ? | 17 | ? | 13µM* | 13µM*
N#Cc1ccc(NC(=O)c2cc(-c3cccc(Cl)c3)on2)cc1 | . | . | . | 0% | 0%
CC(=O)Nc1cccc(C(=O)N2CCN(S(=O)(=O)Cc3ccccc3)CC2)c1 | 3% | 10 | 1% | -16% | -12%
COc1ccccc1CN1C[C@@H]2C[C@@H](c3ccc4nsnc4c3)N3CCC[C@@]23C1=O | -19% | -19 | -16% | ? | 23µM*
CCN(CC)S(=O)(=O)c1cccc(-n2c(O)c(C=Nc3ccccc3C(=O)O)c3ccccc3c2=O)c1 | ? | 8 | ? | 4.1µM* | 2.1µM*
CCc1ccccc1NC(=O)CN(c1ccccc1)S(=O)(=O)c1ccsc1C(=O)OC | . | . | . | 16µM* | 18µM*
OCC[C@@H]1C[C@H](O)[C@@H](O)[C@]2(CCCCO2)O1 | -3% | 0 | -1% | 5% | 20%
CCOC(=O)c1ccc(N2C(=O)c3[nH]nc(-c4ccc(OC)cc4)c3C2c2cccc(O)c2)cc1 (centres undefined) | . | . | . | 18µM* | 21µM*
Cc1ccc(S(=O)(=O)N(C)CC(=O)Nc2cccc3c2CCCC3)cc1 | -1% | 8 | -12% | -18% | ?
O=C(CCCC(=O)N(CC(=O)NC1CCCC1)Cc1ccccc1)Nc1ccccn1 | 17% | 18 | 16% | -5% | -21%
CCOc1ccc(N(CC)S(=O)(=O)N2CCCC(C(=O)Nc3ccc(OC)c(Cl)c3)C2)cc1 (centres undefined) | . | . | . | 16µM* | 23µM*
SMILES | HT1080-NT tox | IL1B secr inh | HT1080 IDH1KD tx | TDP1 cell CPT | TDP1 cell noCPT
N#Cc1cc2ccncc2c2ccccc12 | -4% | -26 | -11% | ? | 8.2µM*
O=C(C1CCCCC1)N1CCN=C1SCc1cccc([N+](=O)[O-])c1 | -3% | -94* | -17% | ? | ?
N#C/C(=C\c1ccccc1[N+](=O)[O-])c1nc(C2CC2)cs1 | -8% | -78* | -24% | ? | ?
CCOC(=O)C1=CCN(S(=O)(=O)c2ccccc2C)C1c1cccc(Br)c1 (centres undefined) | ? | 42 | ? | ? | 21µM*
O=C(COC(=O)c1ccc(NS(=O)(=O)c2cccs2)cc1O)Nc1nc2ccccc2s1 | 0% | 0 | 0% | 5% | -2%
CCOc1ccc(-n2c(SC(C)C)nc3c(c2=O)SCC3)cc1 | -16% | -2 | -21% | ? | 16µM*
O=C(COC(=O)Cn1cnc2ccccc2c1=O)Nc1ccccc1Sc1ccc(Cl)cc1 | -2% | 0 | -1% | 13µM* | 26µM*
COc1ccc(OC)c(C2NC(=O)NC(C)=C2C(=O)Nc2ccc(F)cc2)c1 (centres undefined) | . | . | . | -2% | -7%
COc1ccc(NC(=O)Cn2nc(-c3ccncc3)ccc2=O)cc1Cl | . | . | . | ? | -13%
Cc1nc2cc(-c3cccc(F)c3)nn2c(N2CCN(C(=O)c3ccco3)CC2)c1C | -5% | -14 | -7% | 15µM* | 15µM*
O=C(NCc1ccco1)c1ccc2c(c1)N(Cc1ccc(Cl)cc1)C(=O)c1ccccc1S2(=O)=O | . | . | . | ? | 18µM*
CCOC(=O)C1CCN(C(=O)Nc2c(-c3ccccc3)noc2C)CC1 | 0% | 15 | -2% | 12% | 0%
CCCC(=O)NCC1(N(C)C)CCCCC1 | . | . | . | -1% | ?
COc1cc(OC)c(NC(=O)CCn2cnc3onc(-c4ccc(F)cc4)c3c2=O)cc1Cl | . | . | . | 12µM* | 2.1µM*
CCCCCCCCCCCCCCCC(=O)OC[C@H](O)[C@H]1OC(=O)C(O)=C1O | . | . | . | 10% | -2%
CSCCC(NS(=O)(=O)c1ccc(Cl)cc1)C(=O)OCC(=O)c1c(C)[nH]c2ccccc12 (centres undefined) | -13% | -86* | -25% | ? | 15µM*
Cc1[nH]c(-c2ccc(F)cc2)cc1C(=O)N1CCN(c2cccc(Cl)c2)CC1 | ? | -87* | ? | -8% | 16µM*
CC(C)Cn1c(N)c(C(=O)COC(=O)c2cccc(Cl)c2)c(=O)n(C)c1=O | -19% | 40 | -25% | 0% | ?
COc1ccc(CCN=Cc2ccccc2O)cc1OC | 3% | . | 11% | -10% | -22%
CC(C)(C)OC(=O)N1CCc2onc(-c3ccc(-n4cc(C5=CCCCC5)nn4)cc3)c2C1=O | 19% | 29 | 18% | ? | ?
COC(=O)c1ccccc1NC(=S)NC(=O)c1ccc2ccccc2c1 | 4% | 0 | 11% | ? | ?
COc1ccc2c(C)cc(SCC(=O)Nc3nsc(-c4ccccc4C)n3)nc2c1 | . | . | . | ? | 15µM*
COc1ccc(NC(=O)COC(=O)c2c3c(nc4ccccc24)CCCC3)cc1Cl | ? | ? | ? | 21µM* | 7.3µM*
